# B2AR ag – human beta-2 adrenergic receptor agonism by FAP; P07550; Am2.2-beta2AR cells, FAP receptor internalization, flow cytometry; response, % (no concentration beside the values); 340,000 compounds, 0.43% hits; AID 504454;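 active means response above a set limit, near 3 SD of response in nonfluorescent compounds, cut at about 42% in these data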
# MEKK2 mut-MEK5 – signal of MEK5 binding to mutant human MEKK2 PB1 domain; bead flow cytometry, Alexa488-MEK5 binding to MEKK2 mutant; percent response, % at 10 µM; 290,000 compounds, 0.35% hits; AID 1530; in the data active means percent response above about 24%, passing the limit was not always enough
# MEKK2wt PB1 HTS – raises or lowers MEK5 binding to wildtype human MEKK2 PB1 domain. 290,000 compounds, 1.1% hits. Q9Y2U5. AID 1531. binding response (% of control), % at 10 µM. bead flow cytometry, Alexa488-MEK5 binding to MEKK2 WT; actives lie on both sides; in the data active means binding response below about 67% or above about 130%
# GRK2 aptamer HTS – blocks RNA aptamer binding to human GRK2. P25098. bead flow cytometry, FAM-aptamer displacement from GRK2. inhibition of aptamer binding, % at 10 µM. 330,000 compounds, 0.59% hits. AID 488847;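 active means inhibition of aptamer binding above 40%, roughly 3 SD of noise, on plates passing a quality check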;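 further: median bead fluorescence of bound FAM aptamer so fluorescent compounds give negative values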
# Target sequence (P25098 whole entry, looked up): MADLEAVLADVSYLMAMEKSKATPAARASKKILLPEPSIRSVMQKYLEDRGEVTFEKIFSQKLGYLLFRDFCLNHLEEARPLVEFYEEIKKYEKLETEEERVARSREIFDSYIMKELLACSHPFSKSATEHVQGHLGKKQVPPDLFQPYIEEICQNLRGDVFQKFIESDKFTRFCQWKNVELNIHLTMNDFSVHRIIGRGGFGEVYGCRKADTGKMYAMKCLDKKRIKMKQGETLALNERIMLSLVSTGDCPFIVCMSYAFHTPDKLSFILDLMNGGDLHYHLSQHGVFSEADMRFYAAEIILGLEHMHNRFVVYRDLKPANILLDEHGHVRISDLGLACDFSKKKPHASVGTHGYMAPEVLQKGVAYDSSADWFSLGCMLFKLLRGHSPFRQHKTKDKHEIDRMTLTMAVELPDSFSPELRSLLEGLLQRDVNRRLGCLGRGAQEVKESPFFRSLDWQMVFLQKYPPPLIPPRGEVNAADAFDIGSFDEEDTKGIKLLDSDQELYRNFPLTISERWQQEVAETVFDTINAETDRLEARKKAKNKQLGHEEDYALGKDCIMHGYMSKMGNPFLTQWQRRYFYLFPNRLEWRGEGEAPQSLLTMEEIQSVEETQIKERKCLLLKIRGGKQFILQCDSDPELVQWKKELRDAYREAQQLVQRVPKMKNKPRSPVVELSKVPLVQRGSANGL
# MEKK3 PB1 HTS – MEKK3-MEK5 PB1 interaction, increase or decrease | Q99759 | bead-based flow cytometry, Alexa488-MEK5 binding to MEKK3; actives lie on both sides; 0 = blocked by unlabeled MEK5, 100 = vehicle | binding response (% of control), % at 10 µM | 290,000 compounds, 1.4% hits | AID 1529;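 active means binding response more than 3 SD above or below the average of its plate-row segment, actives on both sides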;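 further: Alexa488 bead fluorescence after subtracting the streptavidin-only scavenger bead signal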
# MEKK2wt confirm – raises or lowers MEK5 binding to wildtype human MEKK2, retest. binding response (% of control), % at 10 µM. bead flow cytometry, Alexa488-MEK5 binding to MEKK2 WT; actives lie on both sides. shares compounds with MEKK3 PB1 HTS. 5,900 compounds, 2.4% hits; in the data active means binding response below about 16% or above about 210%; inactive means in between
# MEKK2mut confirm – signal of MEK5 binding to mutant human MEKK2, retest; AID 1893; bead flow cytometry, Alexa488-MEK5 binding to MEKK2 mutant; 5,900 compounds, 2% hits; percent response, % at 10 µM; shares compounds with MEKK3 PB1 HTS; in the data active means percent response mostly above about 71%, no sharp cut-off; inactive means mostly below about 38%;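 further: higher means compound restores mutant binding toward wildtype level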
# MEKK3 confirm – MEKK3-MEK5 PB1 inhibition, single concentration confirmation; 5,900 compounds, 1.8% hits; bead flow cytometry, Alexa488-MEK5 binding to MEKK3; stronger effect = lower value; AID 1894; shares compounds with MEKK3 PB1 HTS; binding response (% of control), % at 10 µM;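 active means binding response below 72% of control, or above a set upper limit, though filed actives all read lower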
# A number is an active result; – = inactive; · = no result given; [ ] = another dose, or the depositor's remark. Hits are enriched below; roughly 2.9% of the tested compounds scored in any of these assays.
SMILES,B2AR ag,MEKK2 mut-MEK5,MEKK2wt PB1 HTS,GRK2 aptamer HTS,MEKK3 PB1 HTS,MEKK2wt confirm,MEKK2mut confirm,MEKK3 confirm
CC(C)c1ccc(C2C3CSCC=C3C(C#N)=C(N)C2(C#N)C#N)cc1 (configuration not stated),·,–,1.0[inhibitor],–,1.0[inhibitor],–,–,–
CSc1nc(-c2ccccc2)nn1C(=O)c1ccccc1,–,·,·,–,·,·,·,·
C/C=C(\C)C(=O)NCCN1C2=NC[C@H](Cc3ccccc3)N2C[C@H]1Cc1ccc(O)cc1,–,–,153,–,–,–,–,–
O=C(NCC1CCCO1)C1CCCN1C(=O)NC1CCCCC1 (configuration not stated),–,–,–,–,–,·,·,·
COc1ccc(CN(C)CC(=O)NC2CCCc3ccccc32)cc1OC (configuration not stated),–,–,–,–,–,·,·,·
COc1ccc(C[C@H]2CN3C(=NC[C@@H]3C(C)C)N2C[C@H](C)NC(=O)c2ccc(C)c(Br)c2)cc1,–,–,153,–,–,–,–,–
O=[N+]([O-])c1cc(Cl)cc(/C=N/Nc2nc3ccccc3s2)c1O,–,–,–,–,–,·,·,·
O=C(COc1ccc(S(=O)(=O)N2CCCC2)cc1)Nc1ccc(F)cc1,–,–,–,–,–,·,·,·
Cc1ccc(C(=O)N/N=C2\CCc3ccccc32)c(C)c1,–,–,–,–,141,–,–,–
CCOC(=O)/C(=N\Nc1ccc(Cl)cc1)c1csc(Nc2ccccc2)n1,–,–,135,–,–,–,–,–
O=C(c1ccco1)N1CCN(c2c([N+](=O)[O-])nn(-c3cccc(Cl)c3)[n+]2[O-])CC1,–,–,–,–,–,·,·,·
CCc1cccc(CC)c1-n1c(SCC(=O)N2CCc3ccccc32)nc(O)cc1=O,–,·,·,–,·,·,·,·
CC[C@H]1C(=O)[C@@H](Cc2ccccc2)[C@@H]2CCN3C(=O)CCC[C@H]1[C@H]23,–,·,·,·,·,·,·,·
FC(F)(F)c1ccc(-c2nnc(-c3ccccn3)c(-c3ccccn3)n2)nc1,–,–,–,–,61.0[inhibitor],–,–,–
Cc1cc(C)cc(NC(=O)C2(c3cccs3)CCOCC2)c1,–,–,–,–,136.0,–,–,–
COc1cc2[nH]c3c(N4CCN(c5ccc(Cl)cc5)CC4)ncnc3c2cc1OC,–,24,157,–,–,–,–,–
Cc1ccc(C)c(-c2nc3ccc(N)cc3[nH]2)c1,–,–,33[inhibitor],–,–,–,–,–
COc1ccccc1NS(=O)(=O)c1ccc(C(N)=O)cc1,–,–,35.0[inhibitor],–,28.0[inhibitor],–,–,–
Cc1ncc(CO)c(/C=N/NC(=O)c2ccoc2C)c1O,–,·,·,·,·,·,·,·
Cc1ccc(NC(=O)C2(c3cccs3)CCOCC2)cc1C,–,–,–,–,69.0[inhibitor],–,–,–
CCN(CC)C(=S)Nc1ccc(OC)cc1,–,–,–,–,155,–,–,–
COc1cc2c(cc1OC)CN(C(=O)c1ccc(Br)o1)CC2,–,–,–,–,–,·,·,·
Cc1cccc(N2CCN(C(=O)c3ccc(NC4=NC5CS(=O)(=O)CC5S4)cc3)CC2C)c1 (configuration not stated),–,–,–,–,–,·,·,·
Cc1ccccc1Oc1nc2c(C)cccn2c(=O)c1/C=C(\C#N)C(=O)Nc1c(C)n(C)n(-c2ccccc2)c1=O,–,–,–,–,137,–,–,65
COc1ccc(NC(=O)COC(=O)CNS(=O)(=O)c2ccc(F)c(F)c2F)cc1OC,–,–,–,–,135,–,–,–
SMILES,B2AR ag,MEKK2 mut-MEK5,MEKK2wt PB1 HTS,GRK2 aptamer HTS,MEKK3 PB1 HTS,MEKK2wt confirm,MEKK2mut confirm,MEKK3 confirm
O=C(NCC1CCCO1)c1ccc2c(=O)n(CC3CCCO3)c(=S)[nH]c2c1 (configuration not stated),–,–,3.0[inhibitor],–,2.0[inhibitor],–,–,–
Cc1noc(C)c1COc1ccc(C(=O)N2CCN(c3ccccc3O)CC2)cc1,–,·,·,–,·,·,·,·
Nc1nc(SCC(=O)N2CCN(c3ccc(F)cc3)CC2)n[nH]1,–,·,·,–,·,·,·,·
CCc1ccc(NC(=O)CSc2nnc(CNC(=O)c3c(F)cccc3Cl)o2)cc1,–,–,3.0[inhibitor],–,3.0[inhibitor],–,–,–
CN(/N=C/C=C/c1ccccc1)C1=NS(=O)(=O)c2ccccc21,–,–,–,–,134,–,–,–
CC(Oc1cccc(Cl)c1)C(=O)Nc1cc(Cl)ccc1N1CCOCC1 (configuration not stated),–,·,·,–,·,·,·,·
COCCCNC(=O)Cn1c(=O)n(CCCCCC(=O)Nc2ccccc2)c(=O)c2sccc21,–,–,–,–,–,·,·,·
CN1C(=O)NC(c2ccc(O)cc2)C2=C1CN(c1ccc(O)cc1)C2=O (configuration not stated),–,–,–,–,147,–,–,–
C/C(=N\NC(N)=S)c1ccc2c(c1)OCCO2,–,–,–,–,–,·,·,·
COc1cc2c3nnc(-c4ccc(F)cc4)c-3cn(Cc3ccc(F)cc3)c2cc1OC,–,36,193,–,–,–,–,–
CC(=O)Nc1nc(C)c(C(C)=O)s1,–,–,3.0[inhibitor],–,2.0[inhibitor],–,–,–
COc1cccc(CN(C)C(=O)c2ccc(N3CCCC3)c([N+](=O)[O-])c2)c1,–,–,–,–,–,·,·,·
CC1=C(C(=O)OC2CCCC2)C(c2coc3ccccc3c2=O)C2=C(CCCC2=O)N1 (configuration not stated),–,–,–,–,133,–,–,–
Nc1nc(Nc2ccccc2)n[nH]1,–,–,–,–,74[inhibitor],–,–,–
COc1ccc(/C=C/C(=O)Oc2ccc(/C=N/NC(=O)c3ccccc3)cc2)cc1OC,–,–,–,–,138.0,–,–,–
Cc1cccc(C)c1Nc1nnc(SCC(=O)c2ccc(Br)s2)s1,–,–,–,–,–,·,·,·
CCN(CC(=O)NCc1cccs1)C(=O)c1ccc(N(C)S(=O)(=O)c2ccc(C)cc2)cc1,–,·,·,·,·,·,·,·
CCS(=O)(=O)N1Cc2ccccc2CC1C(=O)Nc1nnc(SCc2c(Cl)cccc2Cl)s1 (configuration not stated),–,–,–,–,–,·,·,·
COc1ccc(C(c2nnnn2CC2CCCO2)N2CCN(c3cccc(C)c3C)CC2)cc1 (configuration not stated),–,–,–,–,122,–,–,–

# Source: PubChem (NMMLSC)
